Source: PubChem BioAssay AID1159580 (chemical genetic matrix, 2015)
The campaign covered roughly 5,500 compounds. About 2,000 (36%) were called active. About 18% were inconclusive and are not listed. Rule as the data show it: active = normalized growth mostly below about 0.91 (no sharp cut-off); inconclusive = no clear call, values can overlap the other calls; inactive = mostly above about 0.92. The list shows a part of the results.

Test: chemical genetic growth profiling, strain panel (AID 1159580);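 also: tested at 20 µM; growth read once vehicle control cultures reached saturation at 30 °C; 1 = growth at the plate median or of vehicle wells; lower values mean less growth of the strain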
Settings: S. cerevisiae deletion strains, growth OD

Measured: normalized growth

CC1CCN(CC[C@H]2CCCN2S(=O)(=O)c2cccc(O)c2)CC1
inactive: locus YAL040C, strain CLN3, hits give low values 0.99 | locus YCL061C, strain MRC1 (second series), hits give low values 1 | locus YDR363W, strain ESC2, hits give low values 0.986 | locus YER002W, strain NOP16, hits give low values 0.989 | locus YGR078C, strain PAC10, hits give low values 1.02 | locus YMR263W, strain SAP30, hits give low values 1 | locus YMR307W, strain GAS1, hits give low values 1.03 | locus YNL128W, strain TEP1, hits give low values 1.01 | locus YNL175C, strain NOP13, hits give low values 1.01 | locus YNL197C, strain WHI3, hits give low values 1.01 | locus YNL224C, strain SQS1, hits give low values 1 | locus YNL322C, strain KRE1, hits give low values 0.984 | locus YOR083W, strain WHI5 (second series), hits give low values 1.03
